Measured values from the supplement of paper PMC10849652.
Of roughly 8,800 targets only a part is listed; those with a hit were picked by preference. About 0.5% of all pairs of compound and target were hits.

What was measured:
Assay in all cases: log2 fold change, soluble protein after heating vs DMSO (PISA); higher = thermal stabilisation; K562 lysate, 10 uM; active = over 0.2 and 3.5 SD of the protein, either way, in both replicates (recomputed)
nilotinib = compound: Cc1cn(-c2cc(NC(=O)c3ccc(C)c(Nc4nccc(-c5cccnc5)n4)c3)cc(C(F)(F)F)c2)cn1 [nilotinib]
How it was run: (§1)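 Values give the log-two fold change in thermal stability against solvent controls, from duplicates. Crude K562 extract at 1 mg/mL protein, made by dounce homogenisation in PBS pH 7.4 with 1 mM MgCl2, was treated with 10 μM compound for 30 min. After 3 min heating across 48°C-58°C, aliquots were pooled, adjusted to 0.5% NP-40 at 4°C and centrifuged at 21,000xg for 90 min. The supernatant was measured by TMTpro 16plex LC-MS/MS with channel sums equalised.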

[1] = compound: Cc1nc(Nc2n[nH]c3c2CN(C(=O)N[C@H](CN(C)C)c2ccccc2)C3(C)C)c2sccc2n1
How it was run: as §1

dasatinib = compound: Cc1nc(Nc2ncc(C(=O)Nc3c(C)cccc3Cl)s2)cc(N2CCN(CCO)CC2)n1 [dasatinib]
How it was run: as §1

[2] = compound: Cc1ncc(-c2ccnc(Nc3ccc(S(C)(=O)=O)cc3)n2)n1C(C)C
How it was run: as §1

[3] = compound: Cn1cc(-c2ccc3c(c2)CCN3C(=O)Cc2cccc(C(F)(F)F)c2)c2c(N)ncnc21
How it was run: as §1

quisinostat = compound: Cn1cc(CNCC2CCN(c3ncc(C(=O)NO)cn3)CC2)c2ccccc21 [quisinostat]
How it was run: as §1

tipifarnib = compound: Cn1cncc1[C@@](N)(c1ccc(Cl)cc1)c1ccc2c(c1)c(-c1cccc(Cl)c1)cc(=O)n2C [tipifarnib]
How it was run: as §1

[4] = compound: NC(=O)Nc1cc(-c2cccc(F)c2)sc1C(=O)N[C@H]1CCCNC1
How it was run: as §1

[5] = compound: NC(=O)c1cnc(N[C@@H]2CCCC[C@@H]2N)nc1Nc1cccc(-n2nccn2)c1
How it was run: as §1

[6] = compound: NC1(c2ccc(-c3nc4ccn5c(=O)[nH]nc5c4cc3-c3ccccc3)cc2)CCC1
How it was run: as §1

[7] = compound: NCC(=O)Nc1ccc(-n2nc(C(F)(F)F)cc2-c2ccc3c(ccc4ccccc43)c2)cc1
How it was run: as §1

vorinostat = compound: O=C(CCCCCCC(=O)Nc1ccccc1)NO [vorinostat]
How it was run: as §1

silmitasertib = compound: O=C(O)c1ccc2c(c1)nc(Nc1cccc(Cl)c1)c1ccncc12 [silmitasertib]
How it was run: as §1

[8] = compound: O=C1NC(=O)C(c2cnc3ccccn23)=C1c1cn2c3c(cc(F)cc13)CN(C(=O)N1CCCCC1)CC2
How it was run: as §1

entospletinib = compound: c1cn2cc(-c3ccc4cn[nH]c4c3)nc(Nc3ccc(N4CCOCC4)cc3)c2n1 [entospletinib]
How it was run: as §1

Measured: log2 fold change

CEP76 (UniProt Q8TAP6)
active: quisinostat -0.241
inactive: nilotinib -0.005 | [1] -0.021 | dasatinib -0.002 | [2] -0.021 | [3] -0.005 | tipifarnib 0.006 | [4] -0.01 | [5] -0.015 | [6] -0.02 | [7] -0.1 | vorinostat -0.055 | silmitasertib 0.027 | [8] -0.051 | entospletinib 0.039

CHCHD2 (UniProt Q9Y6H1)
Sequence of UniProt Q9Y6H1 (Q9Y6H1 whole entry, looked up): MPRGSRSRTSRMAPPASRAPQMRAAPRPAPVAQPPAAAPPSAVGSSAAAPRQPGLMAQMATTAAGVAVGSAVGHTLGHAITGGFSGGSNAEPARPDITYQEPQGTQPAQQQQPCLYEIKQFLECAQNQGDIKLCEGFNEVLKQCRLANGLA
active: vorinostat -0.301
inactive: nilotinib -0.102 | [1] 0.039 | dasatinib 0.016 | [2] -0.075 | [3] 0.031 | quisinostat -0.049 | tipifarnib 0.058 | [4] -0.014 | [5] -0.029 | [6] 0.136 | [7] -0.022 | silmitasertib 0.044 | [8] -0.017 | entospletinib -0.06

CHCHD7 isoform 4 (UniProt Q9BUK0)
Sequence of UniProt Q9BUK0 (Q9BUK0 whole entry, looked up): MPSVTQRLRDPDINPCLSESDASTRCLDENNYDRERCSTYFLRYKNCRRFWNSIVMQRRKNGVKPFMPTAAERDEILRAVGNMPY
inactive: nilotinib -0.147 | [1] 0.031 | dasatinib -0.044 | [2] -0.147 | [3] 0.041 | quisinostat -0.207 | tipifarnib -0.117 | [4] 0.055 | [5] -0.04 | [7] -0.031 | [8] -0.066 | entospletinib 0.008

ATP6V0A2 (UniProt Q9Y487)
inactive: nilotinib 0.034 | [1] -0.008 | dasatinib -0.028 | [2] 0.027 | [3] 0.003 | quisinostat -0.065 | tipifarnib -0.033 | [4] -0.011 | [5] 0.001 | [6] -0.001 | [7] -0.033 | vorinostat 0.127 | silmitasertib -0.016 | [8] -0.021 | entospletinib 0.012

CHD9 (UniProt Q3L8U1)
Sequence of UniProt Q3L8U1 (Q3L8U1 whole entry, looked up): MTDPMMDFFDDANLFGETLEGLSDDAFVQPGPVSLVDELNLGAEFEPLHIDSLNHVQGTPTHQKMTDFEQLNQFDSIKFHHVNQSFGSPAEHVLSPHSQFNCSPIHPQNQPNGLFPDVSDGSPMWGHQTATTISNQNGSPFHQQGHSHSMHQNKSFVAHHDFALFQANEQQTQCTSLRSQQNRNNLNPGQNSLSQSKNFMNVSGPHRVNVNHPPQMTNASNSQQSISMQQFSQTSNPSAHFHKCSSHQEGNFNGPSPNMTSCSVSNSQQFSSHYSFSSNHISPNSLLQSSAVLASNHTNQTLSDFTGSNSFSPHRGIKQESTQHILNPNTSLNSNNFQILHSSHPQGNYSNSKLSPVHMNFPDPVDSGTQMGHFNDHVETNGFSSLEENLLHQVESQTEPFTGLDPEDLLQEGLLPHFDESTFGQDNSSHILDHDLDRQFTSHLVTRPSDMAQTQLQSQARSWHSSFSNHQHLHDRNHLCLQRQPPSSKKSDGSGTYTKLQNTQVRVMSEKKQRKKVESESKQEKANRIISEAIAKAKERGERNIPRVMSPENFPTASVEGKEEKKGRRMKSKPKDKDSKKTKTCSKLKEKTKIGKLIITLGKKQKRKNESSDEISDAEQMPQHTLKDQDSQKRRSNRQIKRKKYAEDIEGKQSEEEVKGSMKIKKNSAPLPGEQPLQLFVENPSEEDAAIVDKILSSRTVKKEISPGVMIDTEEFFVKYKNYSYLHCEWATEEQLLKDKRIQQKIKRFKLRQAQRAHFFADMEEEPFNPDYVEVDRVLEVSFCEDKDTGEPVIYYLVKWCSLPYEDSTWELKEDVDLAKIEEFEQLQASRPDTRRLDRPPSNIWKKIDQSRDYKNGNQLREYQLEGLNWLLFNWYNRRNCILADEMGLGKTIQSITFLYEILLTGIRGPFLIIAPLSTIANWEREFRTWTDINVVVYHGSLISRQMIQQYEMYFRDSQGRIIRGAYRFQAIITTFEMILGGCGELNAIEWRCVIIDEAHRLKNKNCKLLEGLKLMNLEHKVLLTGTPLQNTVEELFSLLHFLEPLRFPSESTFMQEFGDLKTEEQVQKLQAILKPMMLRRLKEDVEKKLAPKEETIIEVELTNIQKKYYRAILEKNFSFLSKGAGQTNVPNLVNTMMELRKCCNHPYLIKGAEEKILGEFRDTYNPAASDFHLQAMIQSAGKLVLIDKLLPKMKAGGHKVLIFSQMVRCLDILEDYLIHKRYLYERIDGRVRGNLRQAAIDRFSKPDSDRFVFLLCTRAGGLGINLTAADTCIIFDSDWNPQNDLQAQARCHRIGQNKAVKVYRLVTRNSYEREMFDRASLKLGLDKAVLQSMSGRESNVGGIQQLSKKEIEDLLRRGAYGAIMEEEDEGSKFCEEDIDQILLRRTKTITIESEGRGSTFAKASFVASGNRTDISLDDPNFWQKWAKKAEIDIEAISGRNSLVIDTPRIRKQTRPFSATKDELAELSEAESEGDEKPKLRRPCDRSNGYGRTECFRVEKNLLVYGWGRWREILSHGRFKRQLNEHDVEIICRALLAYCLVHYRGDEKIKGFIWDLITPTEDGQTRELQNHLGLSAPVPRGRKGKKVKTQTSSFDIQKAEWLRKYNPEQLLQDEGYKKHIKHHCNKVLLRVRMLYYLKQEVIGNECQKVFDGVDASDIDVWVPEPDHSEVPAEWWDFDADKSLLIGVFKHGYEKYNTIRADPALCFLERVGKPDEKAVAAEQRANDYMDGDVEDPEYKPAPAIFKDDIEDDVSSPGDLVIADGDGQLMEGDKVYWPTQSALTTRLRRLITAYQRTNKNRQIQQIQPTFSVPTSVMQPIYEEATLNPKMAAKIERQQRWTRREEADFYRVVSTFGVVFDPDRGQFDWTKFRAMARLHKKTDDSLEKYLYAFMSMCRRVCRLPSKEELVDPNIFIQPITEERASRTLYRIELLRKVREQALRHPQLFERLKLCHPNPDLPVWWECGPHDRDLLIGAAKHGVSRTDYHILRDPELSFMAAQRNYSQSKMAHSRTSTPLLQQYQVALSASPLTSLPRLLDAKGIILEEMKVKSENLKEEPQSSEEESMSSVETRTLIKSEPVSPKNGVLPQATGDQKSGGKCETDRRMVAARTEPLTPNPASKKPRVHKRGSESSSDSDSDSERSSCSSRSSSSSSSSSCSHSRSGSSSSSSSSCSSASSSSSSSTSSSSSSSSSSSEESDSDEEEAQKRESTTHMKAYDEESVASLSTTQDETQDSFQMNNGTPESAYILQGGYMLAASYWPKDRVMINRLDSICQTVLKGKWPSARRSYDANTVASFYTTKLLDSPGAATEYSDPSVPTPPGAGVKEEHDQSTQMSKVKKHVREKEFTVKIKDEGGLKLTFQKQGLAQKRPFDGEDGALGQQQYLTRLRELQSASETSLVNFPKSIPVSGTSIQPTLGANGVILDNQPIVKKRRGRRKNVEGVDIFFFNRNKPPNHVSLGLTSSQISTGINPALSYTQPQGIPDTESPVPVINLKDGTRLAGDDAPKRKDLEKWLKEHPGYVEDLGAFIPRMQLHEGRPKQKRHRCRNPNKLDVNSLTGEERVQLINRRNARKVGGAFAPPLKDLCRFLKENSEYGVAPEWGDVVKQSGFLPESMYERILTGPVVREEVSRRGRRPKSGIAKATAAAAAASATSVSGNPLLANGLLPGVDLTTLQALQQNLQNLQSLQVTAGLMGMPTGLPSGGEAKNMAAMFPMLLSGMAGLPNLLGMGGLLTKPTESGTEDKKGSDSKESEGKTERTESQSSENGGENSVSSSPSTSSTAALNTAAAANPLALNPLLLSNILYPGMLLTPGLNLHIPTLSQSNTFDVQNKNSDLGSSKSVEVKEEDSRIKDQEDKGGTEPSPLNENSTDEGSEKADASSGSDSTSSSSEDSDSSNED
inactive: nilotinib 0.209 | [1] 0.125 | dasatinib -0.124 | [2] -0.279 | [3] -0.109 | quisinostat -0.029 | tipifarnib -0.017 | [4] 0 | [6] 0.032 | [7] -0.018 | vorinostat -0.111 | silmitasertib 0.075 | [8] -0.012

CDK1 (UniProt P06493)
inactive: nilotinib -0.026 | [1] 0.018 | dasatinib -0.027 | [2] 0.067 | [3] -0.02 | quisinostat 0.003 | tipifarnib 0.015 | [4] 0.012 | [5] 0.127 | [6] 0.015 | [7] 0.029 | vorinostat -0.049 | [8] -0.055 | entospletinib 0.006

CDC25A (UniProt P30304)
inactive: nilotinib 0.013 | [1] -0.01 | dasatinib -0.035 | [2] -0.021 | [3] 0.024 | quisinostat 0.006 | tipifarnib 0.011 | [4] 0.017 | [5] 0.016 | [6] 0.025 | silmitasertib 0.084 | [8] -0.172
active: vorinostat -1.01

CEP120 (UniProt Q8N960)
inactive: [1] -0.186 | dasatinib 0 | [2] -0.251 | [3] -0.001 | quisinostat -0.067 | tipifarnib 0.16 | [4] 0.013 | [5] 0.024 | [6] -0.151 | [7] 0.261 | vorinostat 0.042 | silmitasertib -0.075 | [8] 0.135 | entospletinib -0.13
active: nilotinib 0.524

CCNK isoform 4 (UniProt O75909)
inactive: nilotinib 0.011 | [1] -0.03 | dasatinib -0.051 | [2] -0.009 | [3] 0.003 | quisinostat 0.009 | tipifarnib -0.004 | [4] -0.006 | [5] -0.005 | [6] -0.011 | [7] 0.032 | vorinostat 0.093 | silmitasertib -0.007 | [8] -0.051 | entospletinib -0.002

CFDP1 (UniProt Q9UEE9)
inactive: nilotinib -0.008 | [1] 0.051 | dasatinib 0.029 | [2] 0.035 | [3] 0.009 | quisinostat -0.102 | tipifarnib 0.013 | [4] -0.038 | [5] -0.013 | [6] -0.026 | [7] -0.009 | vorinostat 0.095 | silmitasertib -0.05 | [8] -0.078 | entospletinib -0.012

CDC123 (UniProt O75794)
inactive: nilotinib 0.026 | [1] -0.011 | dasatinib -0.006 | [2] -0.104 | [3] 0.033 | quisinostat 0.008 | tipifarnib -0.008 | [4] 0.022 | [5] -0.009 | [6] 0.017 | [7] -0.064 | vorinostat -0.019 | silmitasertib 0.015 | [8] -0.032 | entospletinib 0.043

CD63 (UniProt P08962)
inactive: nilotinib -0.053 | [1] 0.098 | dasatinib -0.034 | [2] -0.032 | [3] 0.005 | quisinostat -0.08 | tipifarnib 0.126 | [4] -0.006 | [5] -0.043 | [6] -0.009 | [7] -0.1 | vorinostat 0.123 | silmitasertib -0.039 | [8] -0.173 | entospletinib 0.077

CASP7 isoform 3 (UniProt P55210)
Sequence of UniProt P55210 (P55210 whole entry, looked up): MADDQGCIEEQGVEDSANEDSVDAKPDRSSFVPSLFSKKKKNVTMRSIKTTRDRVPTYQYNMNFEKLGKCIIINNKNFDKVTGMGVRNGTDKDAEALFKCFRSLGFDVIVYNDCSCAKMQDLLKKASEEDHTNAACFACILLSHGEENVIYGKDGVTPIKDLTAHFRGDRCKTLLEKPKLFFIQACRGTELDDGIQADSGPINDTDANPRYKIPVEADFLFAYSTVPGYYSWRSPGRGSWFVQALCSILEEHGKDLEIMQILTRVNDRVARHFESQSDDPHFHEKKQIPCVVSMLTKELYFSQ
inactive: nilotinib -0.042 | [1] 0.01 | dasatinib -0.091 | [2] 0.05 | [3] 0.226 | quisinostat -0.016 | tipifarnib 0.049 | [4] 0.022 | [5] 0.106 | [6] 0.063 | vorinostat -0.254 | silmitasertib 0.113 | [8] 0.01 | entospletinib 0.063

C2CD5 isoform 3 (UniProt Q86YS7)
inactive: nilotinib -0.036 | [1] 0.074 | dasatinib -0.053 | [2] 0.046 | [3] 0.01 | quisinostat 0.013 | tipifarnib -0.053 | [4] 0.024 | [5] 0.01 | [6] -0.044 | [7] 0.01 | vorinostat 0.086 | silmitasertib -0.059 | [8] 0.049 | entospletinib 0.009

C18orf25 isoform 2 (UniProt Q96B23)
Sequence of UniProt Q96B23 (Q96B23 whole entry, looked up): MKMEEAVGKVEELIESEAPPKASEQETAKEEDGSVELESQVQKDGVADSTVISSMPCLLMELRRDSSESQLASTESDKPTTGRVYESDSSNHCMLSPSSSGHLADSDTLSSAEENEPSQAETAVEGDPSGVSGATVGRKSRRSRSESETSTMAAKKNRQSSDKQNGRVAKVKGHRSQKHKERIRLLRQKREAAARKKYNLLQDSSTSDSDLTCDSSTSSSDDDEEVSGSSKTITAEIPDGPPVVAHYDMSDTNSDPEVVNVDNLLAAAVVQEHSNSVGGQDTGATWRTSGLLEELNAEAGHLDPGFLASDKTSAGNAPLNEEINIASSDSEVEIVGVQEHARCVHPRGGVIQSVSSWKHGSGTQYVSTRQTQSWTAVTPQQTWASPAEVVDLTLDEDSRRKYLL
inactive: nilotinib -0.026 | [1] -0.115 | dasatinib -0.025 | [2] -0.291 | [3] -0.056 | tipifarnib 0.076 | [5] 0.01 | [6] -0.071 | [7] -0.014 | vorinostat -0.034 | silmitasertib -0.067 | entospletinib 0.038

CCDC22 (UniProt O60826)
Sequence of UniProt O60826 (O60826 whole entry, looked up): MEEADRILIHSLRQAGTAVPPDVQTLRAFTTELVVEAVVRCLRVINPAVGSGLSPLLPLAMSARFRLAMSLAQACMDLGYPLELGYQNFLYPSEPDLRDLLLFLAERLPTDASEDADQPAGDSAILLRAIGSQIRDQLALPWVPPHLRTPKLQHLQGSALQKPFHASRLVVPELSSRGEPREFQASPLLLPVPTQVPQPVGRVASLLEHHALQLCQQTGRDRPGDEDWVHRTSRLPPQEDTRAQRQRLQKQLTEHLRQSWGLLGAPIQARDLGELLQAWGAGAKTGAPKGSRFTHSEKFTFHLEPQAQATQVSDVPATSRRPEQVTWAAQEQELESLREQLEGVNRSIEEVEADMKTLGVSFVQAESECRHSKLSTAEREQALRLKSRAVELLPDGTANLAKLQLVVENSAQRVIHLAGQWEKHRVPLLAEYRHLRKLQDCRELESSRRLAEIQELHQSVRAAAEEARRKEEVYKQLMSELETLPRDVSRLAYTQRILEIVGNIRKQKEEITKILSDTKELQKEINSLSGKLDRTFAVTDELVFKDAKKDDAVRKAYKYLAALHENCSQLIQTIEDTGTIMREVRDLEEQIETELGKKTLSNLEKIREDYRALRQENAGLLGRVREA
inactive: nilotinib 0.007 | [1] -0.018 | dasatinib -0.055 | [2] -0.005 | [3] -0.006 | quisinostat -0.006 | tipifarnib 0.012 | [4] 0.041 | [5] 0.025 | [6] -0.017 | [7] 0.056 | silmitasertib 0.022 | [8] 0.014 | entospletinib -0.021
active: vorinostat -0.222

CCT6A (UniProt P40227)
inactive: nilotinib -0.003 | [1] -0.004 | dasatinib -0.001 | [2] -0.007 | [3] 0.001 | quisinostat 0.037 | tipifarnib 0.014 | [4] -0.005 | [5] 0.003 | [6] 0.005 | [7] 0.004 | vorinostat 0.049 | silmitasertib -0.005 | [8] 0.012 | entospletinib 0.024

BCR (UniProt P11274)
active: vorinostat -0.267
inactive: nilotinib 0.108 | [1] 0.021 | dasatinib 0.043 | [2] -0.017 | [3] -0.018 | quisinostat -0.044 | tipifarnib -0.015 | [5] 0.028 | [6] 0.016 | [7] 0.012 | silmitasertib 0.005 | [8] 0.001 | entospletinib -0.009

BET1 (UniProt O15155)
Sequence of UniProt O15155 (O15155 whole entry, looked up): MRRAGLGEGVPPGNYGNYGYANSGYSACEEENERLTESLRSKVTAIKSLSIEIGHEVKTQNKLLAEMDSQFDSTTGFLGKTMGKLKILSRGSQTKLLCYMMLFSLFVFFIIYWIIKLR
inactive: nilotinib 0.038 | [1] 0.052 | dasatinib -0.015 | [2] -0.011 | [3] 0 | quisinostat 0.023 | tipifarnib -0.063 | [4] -0.005 | [5] -0.057 | [6] -0.005 | [7] 0.015 | vorinostat -0.042 | silmitasertib -0.008 | [8] -0.01 | entospletinib 0.035

CEP57L1 (UniProt Q8IYX8)
Sequence of UniProt Q8IYX8 (Q8IYX8 whole entry, looked up): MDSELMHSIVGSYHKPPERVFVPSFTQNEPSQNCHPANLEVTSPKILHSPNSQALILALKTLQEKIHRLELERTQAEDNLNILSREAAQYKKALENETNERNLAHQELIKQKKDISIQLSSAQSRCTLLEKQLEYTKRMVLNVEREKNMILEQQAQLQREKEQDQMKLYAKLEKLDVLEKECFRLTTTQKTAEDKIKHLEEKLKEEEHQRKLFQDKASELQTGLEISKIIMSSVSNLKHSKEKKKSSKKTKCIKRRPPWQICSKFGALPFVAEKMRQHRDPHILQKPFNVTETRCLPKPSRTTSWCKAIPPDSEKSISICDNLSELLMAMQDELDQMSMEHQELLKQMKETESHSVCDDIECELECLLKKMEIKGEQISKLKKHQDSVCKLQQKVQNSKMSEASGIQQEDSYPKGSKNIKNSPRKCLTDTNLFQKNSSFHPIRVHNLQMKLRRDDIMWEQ
inactive: nilotinib 0.246 | [1] -0.129 | dasatinib 0 | [2] -0.014 | [3] 0.34 | quisinostat -0.101 | tipifarnib -0.015 | [4] 0.041 | [6] 0.031 | vorinostat -0.23 | silmitasertib 0.133 | [8] -0.044 | entospletinib -0.029

ATG10 (UniProt Q9H0Y0)
active: vorinostat -0.242
inactive: nilotinib -0.064 | [1] 0.026 | dasatinib 0.043 | [2] -0.16 | [3] -0.068 | quisinostat 0.015 | tipifarnib 0.125 | [4] -0.01 | [6] 0.016 | [7] -0.032 | silmitasertib 0.049 | [8] -0.023 | entospletinib 0.034
